Values joined by “and” are separate entries in the source; they are usually repeats but may differ in a detail not shown here. Identical values can stand only once. Inconclusive results are not listed. Some structures have more than one record in an assay (separate samples or runs), and their calls can disagree. Active and inactive are the calls of the source. Unless noted, calls come from the whole dose curve. Some results are limits rather than exact numbers.

The nature of experiment [1]: AP1 Signaling Pathway (AID 357; active = well fitted curve in either direction with a large enough effect, not every such curve was filed as active;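 note: ME-180 reporter cells stimulated with EGF at its EC50 level; % is set by controls: 0 for no effect and ±100 for the full control effect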). As to conditions: ME-180 AP-1-bla reporter, EGF-induced, beta-lactamase ratio, 5 h; series mostly up to 17.2 µM. An outline of the steps:
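Cells are seeded overnight, exposed to compound titrations and an EC50 level of EGF for 5 hours at 37 °C, then loaded with CCF4 dye for 2.5 hours. Beta-lactamase activity under the AP-1 element is read as a blue/green ratio.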

Experiment [2] has as its target Cytochrome P450 1A2 (Homo sapiens) (UniProt P05177). Nature of the experiment: p450-cyp1a2 (AID 410).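 For activity change, negative = inhibition: -100% = full effect of reference inhibitor.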 Note: potency is the fitted concentration of half-maximal effect. As to conditions: recombinant CYP1A2, luciferin-ME demethylation, luminescence; series mostly up to 57 µM. The procedure, abridged: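 20nM CYP1A2 with 100uM Luciferin-ME (at Km) in 100mM KPO4; compound preincubated 10 min, NADPH regeneration added, 60 min at room temperature. Luciferin quantified by luminescence after detection reagent; normalized to 57 uM furafylline.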

Experiment [3] in a line: NFAT Signaling Pathway (AID 444; active = well fitted curve in either direction with a large enough effect, not every such curve was filed as active;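 note: carbachol stimulus at about its EC50 of 1 µM final; % is set by controls: 0 for no effect and ±100 for the full control effect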). To be noted: Jurkat NFAT-bla M1, carbachol, beta-lactamase ratio, 5 h. An outline of the steps:
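Jurkat cells carrying an NFAT-driven β-lactamase reporter and co-transfected muscarinic M1 receptor were treated with compound plus carbachol (1 uM final, an EC50 level) for 5 h at 37 °C. CCF4 loading followed for 1 h at RT; 460/530 nm ratio gave %activity.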

The target of experiment [4] is Glucocorticoid receptor (Homo sapiens) (UniProt P04150). The experiment can be described thus: GR-GFP Redistribution (AID 450;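 active = compounds whose dose series gives a full or clear partial fitted curve of increased nuclear translocation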; note: potency is the fitted concentration of half-maximal effect). As to conditions: U2OS GR-GFP nuclear translocation, laser cytometry, 2 h.
The target is the same in experiment [5]. The experiment can be described thus: GR-EFC Redistribution (AID 451). Note: potency is the fitted concentration of half-maximal effect. As to conditions: CHO-K1 GR-EFC translocation, beta-gal luminescence, 2 h. An outline of the steps:
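CHO-K1 cells stably expressing nuclear-localized β-gal enzyme acceptor and GR fused C-terminally to the enzyme donor fragment; ligand-driven nuclear translocation restores β-gal by complementation. Compounds titrated up to 46 uM final, 2 h at 37 °C; luminescence read.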

Experiment [6] has as its target Mitogen-activated protein kinase 10 (Mus musculus) (UniProt Q61831). The experiment can be described thus: JNK3 AlphaScreen Assay (AID 530; active = well fitted curve in either direction with a large enough effect, not every such curve was filed as active;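 note: kinase came from lysate of stimulated human HepG2 cells; signal reports phosphorylation of biotinylated GST-cJun 1-79 at Ser73 with 10 µM ATP; % is set by controls: 0 for no effect and ±100 for the full control effect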). To be noted: JNK3 lysate, c-Jun phosphorylation; series mostly up to 57.1 µM. The procedure, abridged: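 Inhibitors reduce antibody binding to phosphorylated biotin-cJun, lowering AlphaScreen luminescence. Lysates from HepG2 cells pre-activated by IL-1beta plus TNF-alpha supplied JNK3; compounds were titrated.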
(In Alpha technology, singlet oxygen from a donor bead excites a nearby acceptor bead.)

A short description of experiment [7]: Cell Viability - BJ (AID 421).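 Note: potency is the fitted concentration of half-maximal effect; cells exposed to compound for 40 hours at 37 °C before readout.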 As to conditions: BJ fibroblast viability, qHTS. The procedure, abridged:
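Normal human BJ foreskin fibroblasts, 1500/well in complete medium, treated 40 hr at 37 °C. Cellular ATP by CellTiter-Glo luminescence; normalized to DMSO and 100 uM tamoxifen, AC50 from Hill fit.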
In general terms: Quantitative high-throughput screening tests each substance at several concentrations.

Experiment [8] is described as follows: Cell Viability - Jurkat (AID 426;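 active = dose-dependent loss of cell ATP signal giving a full or clear fitted curve, ranked by lower potency value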; note: potency is the fitted concentration of half-maximal effect). To be noted: qHTS. The procedure, abridged:
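Jurkat (Clone E6-1) cells, 5000/well in complete medium, exposed to compounds for 40 hr at 37C; intracellular ATP measured by CellTiter-Glo luminescence after 20 min at room temperature. AC50 from Hill fits.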

Experiment [9] in a line: Cell Viability - HepG2 (AID 433).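 Note: potency is the fitted concentration of half-maximal effect; potency for ATP loss meaning cytotoxicity.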 As to conditions: qHTS. The procedure, abridged: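 In this qHTS format, a 40 h, 37 °C compound incubation of HepG2 cells in complete medium precedes a 20 min CellTiter-Glo step at room temperature. Tamoxifen and doxorubicin serve as positive controls; Hill-equation fits yield AC50.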
Experiment [10] in a line: Cell Viability - MRC5 (AID 434).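 Note: potency is the fitted concentration of half-maximal effect; potency reflects cytotoxicity seen as loss of intracellular ATP.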 To be noted: MRC5 lung fibroblast viability, qHTS. The procedure, abridged: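 MRC5 normal human lung fibroblasts (1500/well) were treated with compounds for 40 hr at 37 °C in complete medium, and viable cells were measured as intracellular ATP by CellTiter-Glo luminescence. AC50 came from Hill fits, normalized to DMSO and 100 uM tamoxifen.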

A short description of experiment [11]: Cell Viability - SK-N-SH (AID 435).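 Note: potency is the fitted concentration of half-maximal effect; compound exposure lasted 40 h at 37 °C.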 As to conditions: SK-N-SH neuroblastoma cell viability qHTS. The procedure, abridged:
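Human neuroblastoma line, 40 h exposure at 37 °C, ATP quantified via luciferase luminescence; DMSO and 100 uM tamoxifen define 0 and 100% inhibition for AC50 fitting.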

Experiment [12] can be described thus: Cell Viability - N2a (AID 540; active = well fitted curve in the direction sought with a large enough effect; an effect the other way counts as inactive or inconclusive;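 note: plate controls were DMSO alone for no effect and tamoxifen control for full effect; nearly all actives have a fitted effect of over 45% in size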). As to conditions: N2a mouse neuroblastoma cell viability; series mostly up to 92.2 µM. An outline of the steps:
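Mouse neuroblastoma N2a cells, 1500/well, exposed to compounds 40 h at 37 °C in complete medium. Viability measured as cellular ATP by CellTiter-Glo luminescence; AC50 from Hill fits of concentration-response.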

Experiment [13] in a line: Cell Viability - HUV-EC-C (AID 542; active = well fitted curve in the direction sought with a large enough effect; an effect the other way counts as inactive or inconclusive; note: % is set by controls: 0 for no effect and ±100 for the full control effect; nearly all actives have a fitted effect of over 35% in size). As to conditions: HUV-EC-C endothelial cell viability, qHTS; series mostly up to 92.2 µM. The procedure, abridged: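 HUV-EC-C human vascular endothelial cells, 1000/well, exposed to compound for 40 hr at 37 °C in complete medium. Intracellular ATP was read by CellTiter-Glo luminescence. AC50 came from Hill-equation fits of concentration-response data.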

Experiment [14] is described as follows: Cell Viability - Renal Proximal Tubule (AID 545; active = well fitted curve in the direction sought with a large enough effect; an effect the other way counts as inactive or inconclusive;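 note: 0% = DMSO only and -100% = 100 µM tamoxifen; nearly all actives have a fitted effect of over 40% in size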). To be noted: renal proximal tubule cells viability; series mostly up to 91.7 µM. An outline of the steps:
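In this qHTS format, normal rat kidney-derived proximal tubule cells in complete culture medium receive compound titrations, then sit 40 hours at 37 °C before luciferase-based ATP quantitation; potency is reported as AC50 from concentration-response curves.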

A short description of experiment [15]: Cell Viability - Hek293 (AID 427;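 active = compounds whose dose-response curve shows a full or clear partial loss of cell viability, called from curve shape rather than a numeric limit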;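 note: potency is the fitted concentration of half-maximal effect; cells exposed to compound for 40 hours at 37 °C before reading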). As to conditions: qHTS. An outline of the steps: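 HEK293 cells in complete medium were exposed to compound for 40 hr at 37 °C, then cellular ATP was read by CellTiter-Glo luminescence. Data were normalized to DMSO (basal) and 100 uM tamoxifen (100% inhibition), and AC50 came from Hill fits.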
The nature of experiment [16]: Stat Signaling Pathway (AID 446; active = well fitted curve in either direction with a large enough effect, not every such curve was filed as active;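 note: ME-180 cervical cancer cells given 40 pM IL-6 alongside compound; SIE-controlled beta-lactamase reporter measured as 460/530 nm FRET emission ratio; % is set by controls: 0 for no effect and ±100 for the full control effect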). As to conditions: ME-180 (cervical carcinoma) SIE beta-lactamase reporter, IL-6 stimulated, 5 h; series mostly up to 17.2 µM. An outline of the steps:
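ME-180 cells carrying a SIE-driven beta-lactamase reporter are stimulated with 40 pM IL-6 for 5 h at 37C in the presence of compound. The 460/530 nm FRET substrate ratio is read after 2.5 h at RT. Data are normalised to 300 pM IL-6 and to 125 nM JAK inhibitor controls.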

A short description of experiment [17]: Cell Viability - SH-SY5Y (AID 544; active = well fitted curve in the direction sought with a large enough effect; an effect the other way counts as inactive or inconclusive; note: nearly all actives have a fitted effect of over 55% in size; note: potency is the fitted concentration of half-maximal effect). To be noted: SH-SY5Y neuroblastoma cell viability; series mostly up to 92.2 µM. An outline of the steps:
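SH-SY5Y human neuroblastoma cells (1500/well) incubated 5 h, then compound-treated 40 h at 37 °C in complete medium. Viability read as intracellular ATP by CellTiter-Glo luminescence after 20 min; AC50 from Hill-equation fits of qHTS concentration-response.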

Experiment [18] in a line: Cell Viability - Mesenchymal (AID 546; active = well fitted curve in the direction sought with a large enough effect; an effect the other way counts as inactive or inconclusive;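 note: cells exposed to compound for 40 hours before reading; 0% = DMSO only and -100% = 100 µM tamoxifen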). As to conditions: mesenchymal cells viability, qHTS; series mostly up to 91.7 µM. An outline of the steps:
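Normal human renal glomerulus-derived kidney mesenchymal cells, 1000 per well in complete medium, were treated with compounds for 40 hr at 37 °C. Viability was read as intracellular ATP by CellTiter-Glo luminescence; AC50 values came from Hill-equation fits of qHTS concentration-response data.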

Experiment [19] is described as follows: Cell Viability - NIH 3T3 (AID 541; active = well fitted curve in the direction sought with a large enough effect; an effect the other way counts as inactive or inconclusive;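 note: plate controls were DMSO alone for no effect and tamoxifen positive control for full effect; nearly all actives have a fitted effect of over 25% in size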). To be noted: NIH 3T3 cell viability, qHTS; at 92.2 µM (top of the series). An outline of the steps:
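Mouse NIH 3T3 fibroblasts, 1000 cells/well, rested 5 hr at 37 °C, then exposed to compound for 40 hr at 37 °C in complete medium. Viability read as intracellular ATP by CellTiter-Glo luminescence; AC50 from Hill-equation fits of concentration-response data.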

Experiment [20] in a line: Cell Viability - H-4-II-E (AID 543; active = well fitted curve in the direction sought with a large enough effect; an effect the other way counts as inactive or inconclusive; note: % is set by controls: 0 for no effect and ±100 for the full control effect; nearly all actives have a fitted effect of over 35% in size). As to conditions: H-4-II-E rat hepatoma viability; series mostly up to 92.2 µM. An outline of the steps:
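Rat hepatoma H-4-II-E cells, 1500 per well, treated 40 h at 37 °C in complete medium. Cellular ATP read by CellTiter-Glo luminescence; AC50 from Hill fits of concentration-response.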

Chain of Glucocorticoid receptor (Homo sapiens) (P04150 whole entry, looked up): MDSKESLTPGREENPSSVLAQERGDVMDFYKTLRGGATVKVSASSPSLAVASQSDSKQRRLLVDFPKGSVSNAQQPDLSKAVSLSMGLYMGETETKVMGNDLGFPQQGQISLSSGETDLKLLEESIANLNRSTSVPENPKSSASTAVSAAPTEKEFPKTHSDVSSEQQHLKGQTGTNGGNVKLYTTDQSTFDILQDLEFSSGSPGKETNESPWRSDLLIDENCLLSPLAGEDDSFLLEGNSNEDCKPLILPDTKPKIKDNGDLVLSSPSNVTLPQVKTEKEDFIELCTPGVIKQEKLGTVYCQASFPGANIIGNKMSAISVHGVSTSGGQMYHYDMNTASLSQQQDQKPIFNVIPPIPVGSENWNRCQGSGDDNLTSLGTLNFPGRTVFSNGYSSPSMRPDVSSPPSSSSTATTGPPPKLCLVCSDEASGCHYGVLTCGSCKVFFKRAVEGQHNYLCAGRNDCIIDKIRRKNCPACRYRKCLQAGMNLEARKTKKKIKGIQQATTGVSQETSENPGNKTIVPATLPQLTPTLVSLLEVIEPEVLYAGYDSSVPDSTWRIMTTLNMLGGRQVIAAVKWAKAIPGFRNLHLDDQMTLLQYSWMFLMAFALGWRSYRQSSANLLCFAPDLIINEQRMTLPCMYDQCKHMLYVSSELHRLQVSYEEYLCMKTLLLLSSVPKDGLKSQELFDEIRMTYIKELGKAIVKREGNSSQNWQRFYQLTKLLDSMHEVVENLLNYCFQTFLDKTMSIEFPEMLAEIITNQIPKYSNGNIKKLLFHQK
Chain of Cytochrome P450 1A2 (Homo sapiens) (P05177 whole entry, looked up): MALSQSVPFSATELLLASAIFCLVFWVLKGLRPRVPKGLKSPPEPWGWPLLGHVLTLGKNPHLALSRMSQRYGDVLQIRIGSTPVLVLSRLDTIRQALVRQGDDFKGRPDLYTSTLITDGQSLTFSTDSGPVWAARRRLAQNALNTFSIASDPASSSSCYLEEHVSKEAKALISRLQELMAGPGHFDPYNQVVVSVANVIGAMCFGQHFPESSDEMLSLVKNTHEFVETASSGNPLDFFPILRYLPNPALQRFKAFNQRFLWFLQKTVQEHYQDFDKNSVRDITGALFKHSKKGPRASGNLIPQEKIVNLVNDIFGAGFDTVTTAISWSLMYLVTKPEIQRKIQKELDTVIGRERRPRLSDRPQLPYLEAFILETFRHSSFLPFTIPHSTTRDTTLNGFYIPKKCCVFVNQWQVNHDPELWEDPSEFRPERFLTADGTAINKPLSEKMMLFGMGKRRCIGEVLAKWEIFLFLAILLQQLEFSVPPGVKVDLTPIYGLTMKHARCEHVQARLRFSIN

Take `O=C(CCCN1CCC2(CC1)C(=O)NCN2c1ccccc1)c1ccc(F)cc1`: the outcome in [1] and in experiment [6] was inactive. The Potency result is “inactive and 25.1 µM (active)” in [2]; > 46 µM (inactive) and > 20.6 µM (inactive) in experiment [4]; > 46 µM (inactive) and > 20.6 µM (inactive) in experiment [5]. Also, the activity change, negative = inhibition was -4.55% (inactive) in experiment [3] (at 17.2 µM (top of the series)) and 10.5% (inactive) in [3] (at 38 µM (top of the series)).
`CN1C[C@H](C(=O)N[C@]2(C)O[C@@]3(O)[C@@H]4CCCN4C(=O)[C@H](Cc4ccccc4)N3C2=O)C=C2c3cccc4[nH]cc(c34)C[C@H]21`: the Potency was > 92 µM (inactive) in experiment [7]; 56.2 µM (active) in [8]; > 92 µM (inactive) in experiment [9]; > 92 µM (inactive) in experiment [10]; > 92 µM (inactive) in [11]. Besides, the compound was called inactive in experiment [6], in experiment [12] and in [14]. Also, the Potency result in [13] is “inactive”.
As to `Clc1cccc(SC2CCNCC2)n1`, the compound was called inactive in [6].
As to `O=C(O)CCCc1ccc(N(CCCl)CCCl)cc1`, the outcome in experiment [1], in experiment [16], in experiment [6], in [12], in experiment [14] and in experiment [18] was inactive. For the same compound, the Potency entry in experiment [2] and in experiment [13] was “inactive” throughout. Moreover, the Potency in [8] was 22.8 µM (active); in [15], 18.6 µM (active); in experiment [9], > 92 µM (inactive); in [17] it was 3.16 µM (active). Also, the activity change, negative = inhibition in experiment [3] (at 17.2 µM (top of the series)) was -26.3% (inactive); in experiment [3] (at 38 µM (top of the series)), -2.19% (inactive).
In the case of `Nc1ccccc1`, the Potency in experiment [7], in [8], in experiment [15], in [9], in experiment [10] and in experiment [11] was > 92 µM (inactive) each time. Moreover, the result in experiment [6], in experiment [12], in experiment [14] and in experiment [18] was inactive. Also, the activity change, negative = cytotoxicity in experiment [19] was -16.9% (inactive). Further, the Potency result in [13], in experiment [20] and in experiment [17] was “inactive” each time.
As for `COc1cc(OC)c(OC)cc1C=O`, the Potency in experiment [7], in experiment [8], in experiment [15], in experiment [9], in experiment [10] and in experiment [11] was > 92 µM (inactive) in each case. The call in experiment [12], in experiment [14] and in experiment [18] was inactive. In addition, the activity change, negative = cytotoxicity in experiment [19] is 6.21% (inactive). For the same compound, the Potency entry in experiment [13], in experiment [20] and in experiment [17] was “inactive” throughout.
Turning to `Oc1ccc(Cl)cc1`, the Potency in experiment [7], in experiment [8], in experiment [15], in experiment [9], in [10] and in experiment [11] was > 92 µM (inactive) throughout. Besides, the call in experiment [6], in [12], in experiment [14] and in [18] was inactive. Besides, in experiment [19], the activity change, negative = cytotoxicity is 5.07% (inactive). Moreover, the Potency result in [13], in [20] and in [17] was “inactive” each time.
For the compound `O=c1[nH]oc2c1CCNC2`, the outcome in [1], in experiment [16] and in [6] was inactive. The Potency entry in experiment [2] is “inactive”. Also, the activity change, negative = inhibition in experiment [3] (at 17.2 µM (top of the series)) was -9.07% (inactive); in experiment [3] (at 38 µM (top of the series)), 9.6% (inactive). Besides, the Potency was > 46 µM (inactive) and > 20.6 µM (inactive) in [4]; > 46 µM (inactive) and > 20.6 µM (inactive) in experiment [5].
On to `Cc1ncsc1CCCl`, for which the Potency in experiment [2] is 31.6 µM (active); in [4], > 46 µM (inactive); in experiment [5], > 46 µM (inactive). Moreover, in [6], the compound was classed as inactive.

For the origin of these results see PubChem BioAssay (NCATS).
